RORg inh – blocks mouse ROR gamma transcriptional activity | P51450 | Drosophila S2 Gal4-RORgamma UAS-luciferase reporter, 20 h | Potency, µM (doses to about 53.6 µM), for the others: at the highest dose activity change, negative = inhibition, hits mostly inhibitors | 310,000 tested, 5.4% active | AID 2551; further: nearly all actives have a fitted effect of over 60% in size
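Schneider cells (Drosophila), stable Gal4 DBD–ROR gamma + UAS-luc; 1 hr cmpd preincubation; Cu2+ induction 700 uM final; 20 hr ambient; luminescence.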
DT40 TDP1 no CPT – qHTS for Inhibitors of human tyrosyl-DNA phosphodiesterase 1 (TDP1): qHTS in cells in absence of CPT; 420,000 tested, 15% active; DT40 Tdp1-/- hTDP1 cells, no CPT, ATP luminescence, 48 h; Potency, µM (highest dose often 46.2 µM), inactives show at the top dose activity change, negative = growth inhibition, hits mostly inhibitors; AID 686978, 2013; further: nearly all actives have a fitted effect of over 55% in size
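Readout: luminescence from CellTiter-Glo after 30 min in the dark at RT. Cells: DT40 Tdp1-/- with stable hTDP1, 400/well. Exposure: compounds alone, ≥48 hr, 37 °C.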
DT40 TDP1 CPT – growth inhibition of DT40 Tdp1-/-;hTDP1 cells with camptothecin (screen for TDP1 inhibitors) | chicken DT40 Tdp1-/-;hTDP1 cells + 20 nM CPT, ATP luminescence, 48 h | Potency, µM (titrated, usually from 46.2 µM), inactives show at the top dose activity change, negative = growth inhibition, usual class: inhibitors | 420,000 tested, 12% active | AID 686979; further: nearly all actives have a fitted effect of over 55% in size
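Cell growth measured by CellTiter-Glo luminescence after a minimum 48 h, 37 C compound exposure with 20 nM CPT in Tdp1-knockout DT40 cells stably expressing hTDP1, seeded 400/well; qHTS titration format.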
Gal4-VP16 FLuc – inhibits Gal4-VP16 luciferase reporter, ROR gamma counter-screen; 310,000 tested, 3.5% active; Potency, µM (top dose mostly 53.6 µM), for inactives: at the highest dose activity, negative = inhibition, hits mostly inhibitors; Drosophila S2 Gal4-VP16 UAS-luciferase, luminescence, 20 h;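 further: Gal4-VP16 expression switched on by copper sulfate through the metallothionein promoter; nearly all actives have a fitted effect of over 50% in size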
TDP1 block – inhibitors of human tyrosyl-DNA phosphodiesterase TDP1. AID 485290. Q9NUW8. Potency, µM (highest dose often 130 µM), for the others: top-dose activity change, negative = inhibition, usual class: inhibitors. 350,000 tested, 0.28% active. recombinant TDP1, AlphaScreen DNA substrate cleavage; further: nearly all actives have a fitted effect of over 40% in size
Target sequence (Q9NUW8 whole entry, looked up): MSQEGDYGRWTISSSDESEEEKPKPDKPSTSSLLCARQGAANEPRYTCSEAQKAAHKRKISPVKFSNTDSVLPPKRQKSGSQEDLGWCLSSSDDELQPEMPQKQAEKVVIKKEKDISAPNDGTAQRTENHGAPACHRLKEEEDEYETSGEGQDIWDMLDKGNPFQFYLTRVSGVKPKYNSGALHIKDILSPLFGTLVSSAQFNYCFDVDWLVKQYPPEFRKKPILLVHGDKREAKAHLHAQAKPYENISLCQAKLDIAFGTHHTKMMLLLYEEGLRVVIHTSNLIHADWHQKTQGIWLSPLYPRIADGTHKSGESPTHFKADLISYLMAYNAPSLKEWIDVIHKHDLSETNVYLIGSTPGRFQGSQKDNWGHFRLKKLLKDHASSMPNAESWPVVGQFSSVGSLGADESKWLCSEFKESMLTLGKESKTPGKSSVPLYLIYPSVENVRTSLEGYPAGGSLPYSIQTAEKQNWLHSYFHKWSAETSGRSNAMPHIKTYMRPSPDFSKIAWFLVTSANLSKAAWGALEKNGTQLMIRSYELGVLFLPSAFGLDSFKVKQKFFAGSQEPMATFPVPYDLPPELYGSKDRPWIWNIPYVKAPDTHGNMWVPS
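Tdp1 1 nM final; 15 min RT w/ cpd; substrate 15 nM, 5 min; beads 10 ug/ml, 10 min; AlphaScreen read. Neg ctrl: no enzyme.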
The depositor's hits bear a star. Sampled rows, rich in hits. Any-hit rate of the full collection: about 19%. The call rests on the fitted dose curve; in most records, active means well fitted curve in the direction sought with a large enough effect; inconclusive means small, poorly fitted or top-dose-only effect, or another doubt; inactive means no such curve, though single readings can be large; an effect the other way counts as inactive or inconclusive. On the % scale 0 is the no-effect control and ±100 the full control effect; potency means the concentration at half of the fitted maximal effect.

What do the screens show for `CC(=O)N1c2ccccc2N(Cc2ccc(C)cc2C)C(=O)C1(C)C`?
RORg inh: 0%; DT40 TDP1 no CPT: 5.8µM*; DT40 TDP1 CPT: 6.5µM*; Gal4-VP16 FLuc: -7%; TDP1 block: 6%

What do the screens show for `Cc1ccc(-c2n[nH]c(=S)n2/N=C/c2ccncc2)cc1`?
RORg inh: 11µM*; DT40 TDP1 no CPT: inconclusive; DT40 TDP1 CPT: -1%; Gal4-VP16 FLuc: inconclusive; TDP1 block: 8%

Results for NC(=S)N/N=C1\CC(n2nnnc2-c2ccccc2Cl)C2COC1O2 (stereo not drawn) ?
RORg inh: 11µM*; DT40 TDP1 no CPT: -13%; DT40 TDP1 CPT: 3%; Gal4-VP16 FLuc: inconclusive; TDP1 block: 2%

How did NC(=O)c1cc(S(=O)(=O)NCCc2ccccc2)cs1 do in these assays?
RORg inh: 0%; DT40 TDP1 no CPT: -9%; DT40 TDP1 CPT: -2%; Gal4-VP16 FLuc: -15%; TDP1 block: 1%

How did Cc1cccc(CSc2ncc(CO)n2Cc2ccc(F)cc2)c1 do in these assays?
DT40 TDP1 no CPT: 16µM*; DT40 TDP1 CPT: 21µM*; TDP1 block: 10%

What do the screens show for `CC(=O)Nc1nc2n(n1)C(c1ccc(F)cc1)C=C(c1ccc(Cl)cc1)N2` (stereo not drawn)?
DT40 TDP1 no CPT: inconclusive; DT40 TDP1 CPT: inconclusive; TDP1 block: 11%

What do the screens show for `O=C(Nc1ccc2c(c1)OCO2)Nc1ccc(F)cc1F`?
RORg inh: inconclusive; DT40 TDP1 no CPT: 2.3µM*; DT40 TDP1 CPT: 3.7µM*; Gal4-VP16 FLuc: -5%; TDP1 block: 0%

Results for CCCCn1c(CNC(=O)c2cccs2)nc2ccccc21 ?
RORg inh: 11µM*; DT40 TDP1 no CPT: inconclusive; DT40 TDP1 CPT: -13%; Gal4-VP16 FLuc: inconclusive; TDP1 block: 3%

What do the screens show for `O=C(Nc1cccc(OC(F)(F)F)c1)C1Cc2c(-c3ccco3)ccnc2O1` (stereo not drawn)?
DT40 TDP1 no CPT: 18µM*; DT40 TDP1 CPT: inconclusive

Results for CCc1ccc(-n2c(SCC(=O)NC(C)CC)nc3n[nH]c(C)c3c2=N)cc1 (stereo not drawn) ?
DT40 TDP1 no CPT: 5.2µM*; DT40 TDP1 CPT: 5.8µM*; TDP1 block: 0%

Results for OCC1(Cc2ccccc2)CCN(C2CCN(c3ccccc3F)CC2)CC1 ?
RORg inh: 12%; DT40 TDP1 no CPT: 23µM*; DT40 TDP1 CPT: inconclusive; Gal4-VP16 FLuc: -7%; TDP1 block: 4%

Results for N#CC1=C(N)SC(N)=C(C#N)C1c1cccc(O)c1 ?
RORg inh: 7%; DT40 TDP1 no CPT: inconclusive; DT40 TDP1 CPT: 23µM*; Gal4-VP16 FLuc: -14%; TDP1 block: -5%

What do the screens show for `COc1ccc(N(C(=O)c2cnccn2)C(C(=O)NC2CCCCC2)c2ccc(O)cc2)cc1` (stereo not drawn)?
RORg inh: 0%; DT40 TDP1 no CPT: -4%; DT40 TDP1 CPT: -7%; Gal4-VP16 FLuc: -4%; TDP1 block: 5%

Results for CCOC(=O)C1(Cc2cccc(Cl)c2)CCCN(C(=O)c2cc(C)[nH]n2)C1 (stereo not drawn) ?
RORg inh: -4%; DT40 TDP1 no CPT: -27%; DT40 TDP1 CPT: -22%; Gal4-VP16 FLuc: -11%; TDP1 block: 1%

How did O/N=C/c1ccc2cccc(O)c2n1 do in these assays?
RORg inh: 11µM*; DT40 TDP1 no CPT: 6%; DT40 TDP1 CPT: 0%; Gal4-VP16 FLuc: inconclusive; TDP1 block: 6%

What do the screens show for `Cc1cc(C)cc(NC(=O)CSc2nncn3c2cc2occc23)c1`?
DT40 TDP1 no CPT: inconclusive; DT40 TDP1 CPT: -25%; TDP1 block: -5%

What do the screens show for `Nc1nc(SCc2ccccc2)[nH]c(=O)c1-c1ccccc1`?
RORg inh: inconclusive; DT40 TDP1 no CPT: -6%; DT40 TDP1 CPT: -15%; Gal4-VP16 FLuc: -6%; TDP1 block: 4%

How did CC[n+]1c(/C=C/c2ccc(OC)c(OC)c2)ccc2ccccc21 do in these assays?
RORg inh: -12%; DT40 TDP1 no CPT: inconclusive; DT40 TDP1 CPT: inconclusive; Gal4-VP16 FLuc: -4%
